# Experimental data: PubChem BioAssay (NCI)
# This is part of a sample that, as a whole, favours compounds with a hit. Of some 83,000 tested, about 20% had one in any assay.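 Each cell line was grown in a 96-well plate and treated with one concentration of compound for 48 hours. Values below 10 were considered active.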 A number with no mark means an inactive call.
# Tested on: NCI-H322M lung
# Assay: NCI-60 one-dose screen, 48 h (100 = growth as untreated, 0 = no growth, -100 = all killed)
# Settings: 10 µM unless noted
row,SMILES,growth
1,O=C(COc1ccc(NC(=O)Nc2ccc(Cl)c(Cl)c2)cc1)N=Nc1c(O)[nH]c2ccccc12,28%
2,COc1ccc(-c2nnc3ccc(N/N=C/c4ccc(O)cc4)nn23)cc1,61.9%
3,CCCSc1nc(NCCc2c[nH]c3ccccc23)c(C#N)c(-c2ccccc2)n1,93.5%
4,CSc1ccc(C(=O)Nc2ccc3nnn(/C(C#N)=C/c4ccccn4)c3c2)cc1,57.9%
5,CC(=O)OC[C@@]1(C)C2CC[C@]3(C)C(CC=C4C5CC(C)(C)CC[C@]5(C(=O)Nc5cccc(C)c5)CC[C@]43C)[C@@]2(C)C[C@@H](OC(C)=O)[C@@H]1OC(C)=O (some centres not stated),65.9%
6,CN(C)c1ccnc(CNCCSC2(c3ccccc3)c3ccccc3C=Cc3ccccc32)c1,29.1%
7,Cn1cc(-c2nnc(N)nc2-c2c[nH]c3ccc(F)cc23)c2cccnc21,71%
8,Clc1cccc(-c2ccc(OCCCN3CCN(c4ccncc4)CC3)cc2)c1,53.4%
9,Cc1ccccc1[C@H]1C(C(=O)c2ccc(Cl)cc2)C2(N[C@@H]1c1ccccc1)C(=O)Nc1ccc(Br)cc12 (some centres not stated),39.4%
10,CN(C)c1ccnc(CNCCSC2(c3ccc(C(F)(F)F)cc3)c3ccccc3C=Cc3ccccc32)c1,42.9%
11,O=C(c1ccc(OCCN2CCOCC2)cc1)C1[C@H](c2ccc(Cl)cc2)[C@@H](c2ccccc2)NC12C(=O)Nc1ccc(Cl)cc12 (some centres not stated),55.6%
12,COc1cc(CNC(=O)/C=C/c2ccc3c(c2)OCO3)ccc1OCc1cn(-c2ccc([N+](=O)[O-])cc2)nn1,91.5%
